Results filed as inconclusive are left out. Activity calls are given as the source filed them. Unless noted, calls come from the whole dose curve; as a rule, active = well fitted curve in the direction sought with a large enough effect; inconclusive = small, poorly fitted or top-dose-only effect, or another doubt; inactive = no such curve, though single readings can be large; an effect the other way counts as inactive or inconclusive.
Experiments:
CASKI = experiment: Primary qHTS to identify gynecologic anti-cancer compounds using libraries of approved drugs and bioactive compounds (AID 1345084); conditions: Gynecologic cancer cell panel viability, ATPlite luminescence, 48 h; series mostly up to 57.5 µM; note: nearly all actives have a fitted effect of over 55% in size; note: potency is the fitted concentration of half-maximal effect
In short: (§1)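 Cell viability after 48 h drug treatment, ATPlite luminescence readout; five doses.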

HeLa = experiment: as above; conditions: Gynecologic cancer cell panel viability, ATPlite luminescence, 48 h; series mostly up to 57.5 µM
In short: as §1

Hek293T = experiment: as above; conditions: Gynecologic cancer cell panel viability, ATPlite luminescence, 48 h, control line for the selectivity index; series mostly up to 57.5 µM
In short: as §1

JEG-3 = experiment: as above; conditions: Gynecologic cancer cell panel viability, ATPlite luminescence, 48 h; series mostly up to 57.5 µM
In short: as §1

OV90 = experiment: as above; conditions: Gynecologic cancer cell panel viability, ATPlite luminescence, 48 h; series mostly up to 57.5 µM
In short: as §1

PA-1 = experiment: as above; conditions: Gynecologic cancer cell panel viability, ATPlite luminescence, 48 h; series mostly up to 57.5 µM
In short: as §1

SKOV3 = experiment: as above; conditions: Gynecologic cancer cell panel viability, ATPlite luminescence, 48 h; series mostly up to 57.5 µM
In short: as §1

Tov-21-G = experiment: as above; conditions: Gynecologic cancer cell panel viability, ATPlite luminescence, 48 h; series mostly up to 57.5 µM
In short: as §1

Tov112D = experiment: as above; conditions: Gynecologic cancer cell panel viability, ATPlite luminescence, 48 h; series mostly up to 57.5 µM
In short: as §1

Es-2 = experiment: as above; conditions: Gynecologic cancer cell panel viability, ATPlite luminescence, 48 h; series mostly up to 57.5 µM
In short: as §1

[1] = biological target: Nuclear receptor subfamily 1 group I member 2 (Rattus norvegicus) (UniProt Q9R1A7); experiment: qHTS assay for small molecule activators of the rat pregnane X receptor (rPXR) signaling pathway (AID 651751; call rule not given here; note: 0% is about no effect); conditions: rPXR reporter cells, luciferase (One-Glo), 24 h
Chain of Nuclear receptor subfamily 1 group I member 2 (Rattus norvegicus) (Q9R1A7 whole entry, looked up): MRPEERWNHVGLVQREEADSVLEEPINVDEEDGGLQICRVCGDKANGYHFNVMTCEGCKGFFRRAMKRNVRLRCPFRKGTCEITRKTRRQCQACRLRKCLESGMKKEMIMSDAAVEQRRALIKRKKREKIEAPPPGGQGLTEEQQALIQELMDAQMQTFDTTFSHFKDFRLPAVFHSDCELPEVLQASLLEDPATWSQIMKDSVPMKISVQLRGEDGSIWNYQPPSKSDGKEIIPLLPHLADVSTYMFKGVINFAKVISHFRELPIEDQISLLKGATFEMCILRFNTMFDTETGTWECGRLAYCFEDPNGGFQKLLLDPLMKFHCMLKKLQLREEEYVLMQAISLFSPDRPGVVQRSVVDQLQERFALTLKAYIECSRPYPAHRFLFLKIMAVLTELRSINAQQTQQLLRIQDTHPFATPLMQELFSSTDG

[2] = Drug repurposing screens with cells derived from glioblastoma tumor samples (AID 1345199); conditions: GBM patient neurospheres viability, ATP luminescence, 48 h; note: nearly all actives have a fitted effect of over 40% in size; note: potency is the fitted concentration of half-maximal effect; for activity, negative = cell killing: % is set by controls: 0 for no effect and ±100 for the full control effect
In short: (§2)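 Primary testing used CD133+ neurospheres from four GBM patients, seven concentrations, 48 h exposure and ATP-based viability; confirmation added three slower-growing patient lines.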

astro = experiment: as above; conditions: viability, ATP luminescence, 48 h; series mostly up to 45.9 µM
In short: as §2

[3] = at 45.9 µM (top of the series), tumour line D
[4] = at 45.9 µM (top of the series), tumour line B
[5] = at 46.1 µM (top of the series), tumour line C

OC(CN1CCN(c2cccc(Cl)c2)CC1)C(c1ccccc1)c1ccccc1 (stereo not given)
inactive: Potency (CASKI) | Potency (HeLa) | Potency (Hek293T) | Potency (JEG-3) | Potency (OV90) | Potency (PA-1) | Potency (SKOV3) | Potency (Tov-21-G) | Potency (Tov112D)

CC(C)Oc1ccc2c(=O)c(-c3ccccc3)coc2c1
active: Potency (Es-2) 5.01 µM | Potency (HeLa) 28.2 µM | Potency (OV90) 22.4 µM | Potency (PA-1) 20 µM | Potency (Tov-21-G) 15.8 µM | Potency (Tov112D) 20 µM

CN(C)CCCC1(c2ccc(F)cc2)OCc2cc(C#N)ccc21 (stereo not given)
inactive: Potency (Es-2) | Potency (HeLa) | Potency (Hek293T) | Potency (JEG-3) | Potency (PA-1) | Potency (SKOV3) | Potency (Tov-21-G) | Potency (Tov112D)

O=c1c(O)c(-c2ccc(O)cc2O)oc2cc(O)cc(O)c12
inactive: max response [1] -2.11%

CC[C@]1(O)C[C@H]2CN(CCc3c([nH]c4ccccc34)[C@@](C(=O)OC)(c3cc4c(cc3OC)N(C=O)[C@H]3[C@@](O)(C(=O)OC)[C@H](OC(C)=O)[C@]5(CC)C=CCN6CC[C@]43[C@@H]65)C2)C1
active: Potency (Es-2) 0.891 µM | Potency (HeLa) 0.891 µM | Potency (OV90) 1.78 µM | Potency (PA-1) 0.199 µM | Potency (Tov112D) 0.178 µM | Potency ([2]; tumour line A) 0.02 µM
inactive: activity, negative = cell killing [2, 3] -44.9%

c1ccc2[nH]c(-c3cscn3)nc2c1
inactive: Potency (HeLa) | Potency (JEG-3) | Potency (OV90) | Potency (PA-1) | Potency (SKOV3) | Potency (Tov-21-G) | Potency (Tov112D) | activity, negative = cell killing [2, 4] -26.3% | activity, negative = cell killing [2, 5] 7.08%

Nc1nc(Cl)nc2c1ncn2[C@H]1C[C@H](O)[C@@H](CO)O1
inactive: max response [1] -12.9%

CNC[C@@H](O)[C@@H](O)[C@H](O)[C@H](O)CO
inactive: activity, negative = cell killing [2, 4] 0.477% | activity, negative = cell killing [2, 3] -17.4% | activity, negative = cell killing [2, 5] -4.13% | Potency (astro)

CCCCCCCCCCCCCCCCCCCCCCO
inactive: activity, negative = cell killing [2, 4] -4.68% | activity, negative = cell killing [2, 3] 1.13% | activity, negative = cell killing ([2]; at 46 µM (top of the series), tumour line A) -31.4% | activity, negative = cell killing [2, 5] 4.25% | Potency (astro)

Reference: PubChem BioAssay (NCATS)
